Source: PubChem BioAssay AID1347416 (National Center for Advancing Translational Sciences (NCATS), 2020)
Hit rate of the full screen: of about 4,100 compounds, about 1,600 (39%) were called active. Roughly 25% stayed inconclusive and do not appear here. Some of the results follow. A number with no mark means an inactive call. Calls follow the shape of the dose curve; as a rule, active = well fitted inhibition curve with a large enough effect; inconclusive = small, poorly fitted or top-dose-only effect; inactive = no such curve, though single readings can be large or run the other way.

assay: qHTS Validation assay for Inhibitors of Plasmodium falciparum Dd2 growth in vitro; also: nearly all actives have a fitted effect of over 70% in size; settings: P. falciparum Dd2 in RBCs, SYBR Green growth, 72 h; series mostly up to 28.7 µM; activity change, negative = inhibition: at the top concentration
Method in brief: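 P. falciparum Dd2-infected red blood cells (2.5% hematocrit, 0.3% parasitemia) grown 72 h at 37 °C under 5% O2 with compounds in a titration, 29 uM to 0.5 nM final. Growth read as SYBR Green-1 fluorescence after ~16 h lysis; artesunate 300 nM as positive control.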
% is scaled to controls: 0 for no effect and ±100 for the full control effect; potency is read from the fitted curve at half-maximal effect.

Structure (SMILES) | Potency | activity change, negative = inhibition [%]
COc1cc(O)c(C(CCN2CCCCC2)c2ccc3c(c2)OCO3)c(OC)c1 (configuration not stated) | 1.33 µM (active) | 
CC1CCCN(Cc2c(O)ccc3c4c(c(=O)oc23)CCCC4)C1 (configuration not stated) | 6.68 µM (active) | 
COc1ccc(-c2noc(N3CCN(c4ccc(C)cc4)C(C)C3)n2)cc1OC (configuration not stated) |  | 19.4
Cc1ccc(-c2nc(C)c(C(=O)O)s2)cc1 |  | 29.2
O=C(Nc1cc(C(F)(F)F)cc(C(F)(F)F)c1)Nc1cnn(-c2ccc([N+](=O)[O-])cc2)c1C(F)(F)F | 6.68 µM (active) | 
COc1cccc([S+](=O)([O-])N2CCC3(COc4ccccc4C(=O)N3)C2)c1 (configuration not stated) |  | 5.79
O=C(CCC1CCCN(C(CO)CO)C1)N1CCN(Cc2ccccc2)CC1 (configuration not stated) |  | 32
Cc1cnc(C(=O)N[C@@H]2CCC[C@@H]2C(=O)N2CCC(Cc3ccccc3)CC2)cn1 |  | -11.4
O=c1oc2c(CN3CCOCC3)c(O)ccc2cc1-c1ccccc1 | 9.44 µM (active) | 
COc1ccc(CN2CCCC(N3CCc4ccccc4C3)C2)c(O)c1 (configuration not stated) | 2.99 µM (active) | 
CC(=O)SC1CC(=O)N(c2c(C)cccc2C)C1=O (configuration not stated) |  | 25.1
CCCN1CCc2c(sc3nc(SC)n(-c4ccccc4)c(=O)c23)C1 | 2.66 µM (active) | 
COc1cc(NC(=O)c2ccc(N)nc2)cc(C(=O)Nc2cccc(C(F)(F)F)c2)c1 | 5.31 µM (active) | 
Cc1cc(C)cc(N2C(N)=NC(N)=NC2c2cccc(Cl)c2)c1 (configuration not stated) |  | -28.9
O=C(N[C@H]1CO[C@H]2[C@@H]1OC[C@@H]2n1cc(-c2ccccc2)nn1)c1ccc(C(F)(F)F)cc1 |  | 30.8
COc1ccccc1-c1nnc2sc(COc3ccc(F)cc3)nn12 |  | -15
CNCC(=O)N1C[C@@H](C(=O)O)[C@H](c2ccccc2)C1 |  | 41.5
CCc1cccc2sc(N3CCN(C(=O)c4ccc([N+](=O)[O-])o4)CC3)nc12 | 1.06 µM (active) | 
Cc1ccc(CNC(=O)NCCc2ncc(C)n2Cc2ccc(F)cc2)cc1 |  | -63.1
CCN(CC)c1ccc(C(=O)N2CCCC(n3cc(-c4noc(C)n4)nn3)C2)cc1 (configuration not stated) |  | -5.7
Cc1nonc1CC(=O)N1CCCC(CNS(=O)(=O)c2cccs2)C1 (configuration not stated) |  | 47.9
CC(NC(=O)Cc1cccc(F)c1)C(=O)N1CCN(c2ccccn2)CC1 (configuration not stated) |  | -6.29
COc1ccc(C(=O)N2CCc3ccc(C(=O)NCc4ccccn4)cc32)cc1 |  | -8.95
O=C(CCCCn1c(=O)c2ccccc2n(CC(=O)Nc2ccccc2)c1=O)NCc1ccccc1Cl |  | 33.3

Structure (SMILES) | Potency | activity change, negative = inhibition [%]
CCn1c(SCC(=O)NCCc2ccccc2)nc2sc3c(c2c1=O)CCN(C)C3 | 5.31 µM (active) | 
Cc1ccc(Nc2nc3nonc3nc2Nc2cccc(C(F)(F)F)c2)cc1Cl | 2.11 µM (active) | 
Cc1nn2c(c1-c1ccccc1C(C)C)N(CCC(C)C)CCC2 | 2.17 µM (active) | 
CCN(CC)CCNC(=O)c1ccc(NC(=O)c2cn(-c3ccc(F)cc3)nc2-c2cccc(OC)c2)cc1 | 9.44 µM (active) | 
COc1ccc(Cn2c(=O)c3cccnc3n(CC(=O)Nc3ccc(C)c(F)c3)c2=O)cc1 |  | 17.6
Cc1ccccc1C(=O)Nc1cccc(-c2nc3cccnc3s2)c1 |  | 6.23
O=C1C2=C(Nc3ccccc3SC2c2c(F)cccc2Cl)c2ccccc21 (configuration not stated) | 9.44 µM (active) | 
CCn1cnnc1-c1nn(C)c2c1CN(C(=O)CC(C)C)CC2 |  | 22.8
CCC(=O)N1CCc2cc(S(=O)(=O)CCC(=O)NCc3ccc(OC)cc3)ccc21 |  | 26.3
COc1cc(OC)c(NC(=O)N2CCc3cc(S(=O)(=O)N4CCC(C)CC4)ccc32)cc1Cl |  | 39.5
O=C(Nc1ccc(Br)cc1)c1ccc(F)c(S(=O)(=O)NC2CCCCCC2)c1 | 9.44 µM (active) | 
CCc1nc2cc(N3CCC(C(=O)NCc4ccc5c(c4)OCO5)CC3)cnc2nc1CC |  | -21.2
COC(=O)CSc1nc2c(c(-c3ccco3)c1C#N)CCCC2 |  | 10.9
C/C(Cl)=C/Cc1c(C)[nH]c2c(ccc3ccccc32)c1=O | 0.842 µM (active) | 
COc1ccc(-c2cc(C(=O)Nc3cc(OC)cc(C(=O)Nc4cccc(C(F)(F)F)c4)c3)[nH]n2)cc1 | 5.31 µM (active) | 
COc1ccc(-n2nc(C3CCN([S+](=O)([O-])c4cccc(C(F)(F)F)c4)CC3)[nH]c2=O)cc1 |  | 0
c1ccc(Oc2nc(-c3ccccn3)nc3ccccc23)cc1 | 7.5 µM (active) | 
CCOc1ccc2nc(C)cc(Nc3ccc4c(c3)OCCO4)c2c1 | 6.68 µM (active) | 
Cc1cccc(-c2cc(C3CCN(S(=O)(=O)c4cccc(C#N)c4)CC3)[nH]n2)c1 | 15 µM (active) | 
Cc1ccccc1C(=O)N1CCC(c2nc3ccccc3s2)CC1 |  | 1.54
CC(Oc1ccc(F)cc1)C(=O)Nc1cc(C(F)(F)F)ccc1-n1cncn1 (configuration not stated) | 1.68 µM (active) | 
Oc1cc(Cc2ccccc2)cnc1CN1CCCCC1 | 0.944 µM (active) | 
CCOC(=O)CCn1nc(-c2ccc(C)cc2)c2ccccc2c1=O |  | -3.49
